Source: PubChem BioAssay (several laboratories)
The list is not random: actives were taken first. Their share in the collection is about 4.5%.
GDH-TPI counter-1: inhibits GDH-TPI coupling enzymes, artifact for Mtb FBA screen | GDH-TPI coupled enzyme counterscreen, NADH absorbance | inhibition, % at 4.8 µM | actives 1.2% (n = 360,000); in the data active means inhibition above about 30%;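 further: 0% = DMSO wells and 100% = wells lacking the enzyme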
PrP 5UTR inh: suppresses PrP 5' UTR mRNA reporter expression; cell-based PrP 5' UTR mRNA reporter, plate reader; inhibition, % (test concentration not listed); actives 0.35% (n = 340,000); in the data active means inhibition above about 52%; further: 0 = median of the neutral control wells
FBA Mtb inh: Mtb fructose-bisphosphate aldolase inhibition | purified M. tuberculosis FBA, fluorescence read-out | inhibition, % at 1 µM | actives 2.3% (n = 360,000) | P9WQA3;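 further: 0% = vehicle and 100% = reference inhibitor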
Target sequence (P9WQA3 whole entry, looked up): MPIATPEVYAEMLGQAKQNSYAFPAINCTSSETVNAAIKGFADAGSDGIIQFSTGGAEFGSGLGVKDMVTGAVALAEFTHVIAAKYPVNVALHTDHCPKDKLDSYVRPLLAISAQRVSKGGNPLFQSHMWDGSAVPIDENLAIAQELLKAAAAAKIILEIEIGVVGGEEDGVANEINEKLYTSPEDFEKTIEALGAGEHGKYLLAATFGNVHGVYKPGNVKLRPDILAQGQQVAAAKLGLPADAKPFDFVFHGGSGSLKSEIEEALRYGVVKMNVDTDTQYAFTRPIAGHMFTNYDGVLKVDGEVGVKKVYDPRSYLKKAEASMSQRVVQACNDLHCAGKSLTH
PrPC surface inh: cell surface PrPC inhibition, primary TR-FRET screen | P04156 | TR-FRET read-out | inhibition, % at 13.8 µM | actives 0.43% (n = 370,000); in the data active means inhibition above about 24%; further: 0% = median of the test wells and 100% = reference compound wells
PfHsp40 rescue: rescue of PfHsp40-mediated yeast toxicity. S. cerevisiae expressing PfHsp40, growth rescue, ATP luminescence. growth rescue, % at 12.5 µM. actives 0.68% (n = 340,000). AID 504582; in the data active means growth rescue above about 28%, passing the limit was not always enough;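 further: yeast W303a lacking pdr1 and pdr3 grown in galactose medium; growth measured after three days at 30 °C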
BJeLR viability: kills HRASV12-expressing BJeLR cells | BJeLR (HRASV12) viability, CellTiter-Glo ATP luminescence, 48 h | inhibition, % (no concentration beside the values) | actives 0.17% (n = 300,000); in the data active means inhibition above about 50%
Mtb FBA inh conf: Mtb FBA inhibition, confirmed; shares compounds with FBA Mtb inh; purified M. tuberculosis FBA, fluorescence read-out; inhibition, % at 1 µM; actives 78% (n = 5,600); AID 651616;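 further: 0% = vehicle wells and 100% = reference inhibitor wells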
GDH-TPI counter-2: GDH-TPI inhibition counter-screen for FBA inhibitors. actives 81% (n = 5,600). inhibition, % at 1 µM. AID 652141. shares compounds with FBA Mtb inh. GDH-TPI coupled enzyme counterscreen, fluorescence; in the data active means inhibition above about 10%
Starred values were filed as active, the others as inactive; ! = repeats disagree. Unless noted, no stated cut-off is given here; in the data, active means inhibition above about 27%; inactive means the rest.

Screening CC(C)N(CCNCc1nnc(-c2ccccc2)o1)C(C)C returned GDH-TPI counter-1 2, PrP 5UTR inh -22, FBA Mtb inh 2, PrPC surface inh 8, PfHsp40 rescue 0 and BJeLR viability -5.
Screening CNc1cncc(-c2ccccc2CO)n1 returned GDH-TPI counter-1 25, FBA Mtb inh 73*, PrPC surface inh -11, Mtb FBA inh conf active and GDH-TPI counter-2 active.
`O=C(NCc1ccco1)c1cccn2c(=O)c3sccc3nc12` gave GDH-TPI counter-1 28, PrP 5UTR inh -14, FBA Mtb inh 13, PrPC surface inh -24, PfHsp40 rescue -1 and BJeLR viability -5.
Screening Cc1ccccc1CN1CCCCC(NC(=O)Nc2cccc(F)c2)C1=O (stereo not given) returned PrPC surface inh 10.
Screening Cc1c(C)c2ccc(OCC(=O)N(C)C)c(C)c2oc1=O returned GDH-TPI counter-1 12, PrP 5UTR inh -13, FBA Mtb inh 79*, PrPC surface inh 3, PfHsp40 rescue 0, BJeLR viability 13, Mtb FBA inh conf 148* and GDH-TPI counter-2 125*.
For Clc1ccc(-c2ccnc(-n3cccc3)n2)s1 the results were GDH-TPI counter-1 16, PrP 5UTR inh 3, FBA Mtb inh 45*, PrPC surface inh 8, PfHsp40 rescue 0, BJeLR viability -3, Mtb FBA inh conf active and GDH-TPI counter-2 157*.
CN(C)/C=N/c1nc2nccc(-c3cccnc3)n2n1 was read as GDH-TPI counter-1 1, PrP 5UTR inh -14, FBA Mtb inh 27*, PrPC surface inh -3, PfHsp40 rescue 1, BJeLR viability -4, Mtb FBA inh conf 152* and GDH-TPI counter-2 107*.
`CCOc1ccc2oc(C(=O)OCC(=O)NCC3CCCO3)c(C)c2c1` (stereo not given) gave GDH-TPI counter-1 4, PrP 5UTR inh -23, FBA Mtb inh 39*, PrPC surface inh -10, PfHsp40 rescue -1, Mtb FBA inh conf 17 and GDH-TPI counter-2 13*.
For O=C(CSc1ccc2nnc(-c3ccccn3)n2n1)Nc1cccc(F)c1 the results were GDH-TPI counter-1 -1, PrP 5UTR inh -11, FBA Mtb inh -2, PrPC surface inh -1, PfHsp40 rescue -1 and BJeLR viability 15.
CCN(CC)C(=O)CC[C@H]1CC[C@]2(CCCN(C(=O)c3ccno3)C2)O1 was read as PrPC surface inh 1.
Screening COc1ccccc1/C=C/C(=O)Nc1cccc(C(C)=O)c1 returned GDH-TPI counter-1 20, PrP 5UTR inh -3, FBA Mtb inh 4, PrPC surface inh 7, PfHsp40 rescue -1 and BJeLR viability -14.
Screening CC(C)CNC(=O)C1C(=O)Nc2ccccc2C(=O)N1C1CCCCC1 (stereo not given) returned PrPC surface inh -3.
`Cc1cc(-n2c(C)cc(C(=O)COc3ccc4ccc(=O)oc4c3)c2C)no1` gave GDH-TPI counter-1 3, PrP 5UTR inh -20, FBA Mtb inh 28*, PrPC surface inh -1, PfHsp40 rescue -1, BJeLR viability -3, Mtb FBA inh conf 60* and GDH-TPI counter-2 59*.
`CCOC(=O)[C@]12CCCCC/C=C\1N(Cc1ccc(OC)cc1)C(=O)[C@H]2CC(=O)N1CCN(C(=O)C2CC2)CC1` gave PrPC surface inh -11.
Fc1ccc(NC2CCC23CCC(c2ccccc2)CC3)cc1C(F)(F)F (stereo not given) was read as PrPC surface inh 13.
`COCCn1c(=NC(=O)c2cc(Cl)sc2Cl)sc2cc(S(N)(=O)=O)ccc21` gave GDH-TPI counter-1 25, PrP 5UTR inh -8, FBA Mtb inh 5, PrPC surface inh 1, PfHsp40 rescue -2 and BJeLR viability -2.
For OCCNc1nc(-c2ccccc2)c2cc(Cl)ccc2n1 the results were GDH-TPI counter-1 7, PrP 5UTR inh 0, FBA Mtb inh 39*, PrPC surface inh -5, PfHsp40 rescue 6, BJeLR viability -3, Mtb FBA inh conf 123* and GDH-TPI counter-2 104*.
`Cc1nn(CCC(=O)NNC(=O)Nc2ccc(F)cc2)c(C)c1[N+](=O)[O-]` gave PrPC surface inh 6.
COc1ccc(C(CCN)Cc2ccccc2)cc1 (stereo not given) was read as GDH-TPI counter-1 1, PrP 5UTR inh -24, FBA Mtb inh -1, PrPC surface inh 14, PfHsp40 rescue 1 and BJeLR viability -1.
For COc1ccc2c(c1)c(C)cc[n+]2Cc1ccccc1 the results were GDH-TPI counter-1 6, PrP 5UTR inh -54, FBA Mtb inh 41*, PrPC surface inh -13, PfHsp40 rescue 4, BJeLR viability 7, Mtb FBA inh conf 59* and GDH-TPI counter-2 57*.
CCCCn1c2nc3ccccc3nc2c2c(=N)oc(C)nc21 was read as GDH-TPI counter-1 2, PrP 5UTR inh -19, FBA Mtb inh 31*, PrPC surface inh -3, PfHsp40 rescue 2, Mtb FBA inh conf 35* and GDH-TPI counter-2 26*.
`CCOc1ccc2oc(C(=O)NCC3CCCO3)c(C)c2c1` (stereo not given) gave GDH-TPI counter-1 -8, PrP 5UTR inh -47, FBA Mtb inh 22, PrPC surface inh 4, PfHsp40 rescue 0 and BJeLR viability -18.
For CCN(CC)CCCNc1cc2n(c(=O)n1)CCc1cc(OC)c(OC)cc1-2 the results were GDH-TPI counter-1 17, PrP 5UTR inh 4, FBA Mtb inh 41*, PrPC surface inh 4, PfHsp40 rescue -1, BJeLR viability 9, Mtb FBA inh conf -5 and GDH-TPI counter-2 -6.
Screening Cc1ccc(-c2cc(C)nc3nc(N)nn23)cc1 returned GDH-TPI counter-1 17, PrP 5UTR inh 0, FBA Mtb inh 83*, PrPC surface inh 6, PfHsp40 rescue 1, BJeLR viability 6, Mtb FBA inh conf 61* and GDH-TPI counter-2 51*.
